These results are taken from PubChem BioAssay (EPA / NIEHS).

“And” between values parts separate entries of the source, which are not always exact repeats. Equal values may be shown once. The source made the active and inactive calls. How the source made its calls: active means hit-call score of the fitted dose curve at least 0.9, where 1 is the maximum; inactive means score below 0.9.

Read-out in the first test: Protein phosphatase 2A (PPP2R4), PTPA (gene 5524)
The test can be described thus: LTEA_HepaRG_PPP2R4: Life Technologies and Expression Analysis (LTEA) Assay for Protein phosphatase 2A (PPP2R4) using HepaRG (AID 2283522). Conditions: mRNA level, 48 h; actives raise or lower the signal. In short, it runs like this: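 Readout is PPP2R4 transcript level by microfluidic qRT-PCR after 48 h chemical treatment of human HepaRG liver cells. Concentrations spanned 100 uM downward in half-log steps; gain or loss of signal was fitted relative to DMSO.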
With `CSC(=O)c1cccc2nnsc12`, the call was inactive.

For `c1ccc(Nc2ccccc2)cc1`, the molecule was called inactive.

Take `CCOC(=O)NCCOc1ccc(Oc2ccccc2)cc1`: the outcome was inactive.

`CC(C)(c1ccc(O)cc1)c1ccc(O)cc1`: the outcome was inactive.

`Oc1ccc(C(c2ccc(O)cc2)C(Cl)(Cl)Cl)cc1`: the half-maximal activity concentration (AC50) (usually the concentration giving half of the maximal activity seen) is 82.3 µM (active).

As for `CCOC(=O)c1ccc(O)cc1`, the molecule was classed as inactive.

Turning to `CCCCCOC(=O)COc1cc(N2C(=O)C3=C(CCCC3)C2=O)c(F)cc1Cl`, the outcome was inactive.

With `C[C@]12CC[C@@H]3c4ccc(O)cc4C[C@@H](CCCCCCCCCS(=O)CCCC(F)(F)C(F)(F)F)[C@H]3[C@@H]1CC[C@@H]2O` (some centres not stated), the AC50 was 0.0315 µM (active).

Take `CCCCCCC(C)OC(=O)COc1nc(F)c(Cl)c(N)c1Cl` (configuration not stated): the molecule was called inactive.

With `N[C@@H](Cc1cc(I)c(Oc2ccc(O)c(I)c2)c(I)c1)C(=O)O`, the molecule was called inactive.

With `CCNc1nc(N)nc(Cl)n1`, the result was inactive.

For `COCCO`, the outcome was inactive.

As for `CCN(Cc1c(F)cccc1Cl)c1c([N+](=O)[O-])cc(C(F)(F)F)cc1[N+](=O)[O-]`, the call was inactive.

Consider `CN(C)C(=O)Nc1ccc(Cl)c(Cl)c1`, for which the outcome was inactive.

With `CCCCOCCOCCOCc1cc2c(cc1CCC)OCO2`, the result was inactive.

Take `CCOC(=O)C(C)Oc1ccc(Oc2cnc3cc(Cl)ccc3n2)cc1` (configuration not stated): the outcome was inactive.

Turning to `CCSC(=O)N(CC(C)C)CC(C)C`, the result was inactive.

Take `COC(=O)CSc1cc(N=c2sc(=O)n3n2CCCC3)c(F)cc1Cl`: the molecule was classed as inactive.

As for `c1ccc2[nH]c(-c3cscn3)nc2c1`, the call was inactive.

With `CCCCC(CC)COC(=O)c1ccccc1C(=O)O` (configuration not stated), the molecule was called inactive.

As to `CCOC(=O)C(C)Oc1ccc(Oc2nc3ccc(Cl)cc3o2)cc1` (configuration not stated), the outcome was inactive.

As for `O=C(c1ccccc1)C1CCCCC1`, the molecule was called inactive.

Take `COc1c(Cl)ccc(Cl)c1C(=O)O`: the result was inactive.

`CC(=O)[C@H]1CC[C@H]2[C@@H]3CCC4=CC(=O)CC[C@]4(C)[C@H]3CC[C@]12C`: the AC50 is 87.5 µM (active).

As to `CC1(C)C(C=C(Cl)Cl)C1C(=O)OCc1cccc(Oc2ccccc2)c1` (configuration not stated), the outcome was inactive.

As for `S=C(S)NCCNC(=S)S.[Mn+2].[S-]C([S-])=NCCN=C([S-])[S-].[Zn+2]`, the half-maximal activity concentration (AC50) was 960 nM (active) and 2.26 µM (active).

Read-out in the next test: Phosphatase and tensin (PTEN), PTEN (gene 5728)
Put plainly: LTEA_HepaRG_PTEN: Life Technologies and Expression Analysis (LTEA) Assay for Phosphatase and tensin (PTEN) using HepaRG (AID 2283523). Conditions: mRNA level, 48 h; actives raise or lower the signal. In short, it runs like this:
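Differentiated human HepaRG cells, plated 48 h then switched to serum-free induction medium, were exposed in duplicate for 48 h to eight half-log concentrations up to 100 uM in 0.5% DMSO. PTEN mRNA measured by TaqMan qRT-PCR, normalized to ACTB/GAPDH/POLR2A, bidirectional fit versus DMSO.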
With `CSC(=O)c1cccc2nnsc12`, the molecule was classed as inactive.

In the case of `c1ccc(Nc2ccccc2)cc1`, the outcome was inactive.

As to `CCOC(=O)NCCOc1ccc(Oc2ccccc2)cc1`, the call was inactive.

Regarding `CC(C)(c1ccc(O)cc1)c1ccc(O)cc1`, the molecule was classed as inactive.

Regarding `Oc1ccc(C(c2ccc(O)cc2)C(Cl)(Cl)Cl)cc1`, the concentration at half-maximal activity (AC50) was 76.9 µM (active).

On to `CCOC(=O)c1ccc(O)cc1`, for which the call was inactive.

As to `CCCCCOC(=O)COc1cc(N2C(=O)C3=C(CCCC3)C2=O)c(F)cc1Cl`, the call was inactive.

`C[C@]12CC[C@@H]3c4ccc(O)cc4C[C@@H](CCCCCCCCCS(=O)CCCC(F)(F)C(F)(F)F)[C@H]3[C@@H]1CC[C@@H]2O` (some centres not stated): the call was inactive.

In the case of `CCCCCCC(C)OC(=O)COc1nc(F)c(Cl)c(N)c1Cl` (configuration not stated), the outcome was inactive.

As to `N[C@@H](Cc1cc(I)c(Oc2ccc(O)c(I)c2)c(I)c1)C(=O)O`, the call was inactive.

As for `CCNc1nc(N)nc(Cl)n1`, the result was inactive.

With `COCCO`, the call was inactive.

Consider `CCN(Cc1c(F)cccc1Cl)c1c([N+](=O)[O-])cc(C(F)(F)F)cc1[N+](=O)[O-]`, for which the result was inactive.

For the molecule `CN(C)C(=O)Nc1ccc(Cl)c(Cl)c1`, the call was inactive.

With `CCCCOCCOCCOCc1cc2c(cc1CCC)OCO2`, the molecule was called inactive.

Regarding `CCOC(=O)C(C)Oc1ccc(Oc2cnc3cc(Cl)ccc3n2)cc1` (configuration not stated), the molecule was classed as inactive.

As for `CCSC(=O)N(CC(C)C)CC(C)C`, the outcome was inactive.

`COC(=O)CSc1cc(N=c2sc(=O)n3n2CCCC3)c(F)cc1Cl`: the molecule was classed as inactive.

`c1ccc2[nH]c(-c3cscn3)nc2c1`: the result was inactive.

In the case of `CCCCC(CC)COC(=O)c1ccccc1C(=O)O` (configuration not stated), the call was inactive.

As to `CCOC(=O)C(C)Oc1ccc(Oc2nc3ccc(Cl)cc3o2)cc1` (configuration not stated), the result was inactive.

`O=C(c1ccccc1)C1CCCCC1`: the molecule was classed as inactive.

In the case of `COc1c(Cl)ccc(Cl)c1C(=O)O`, the molecule was called inactive.

Regarding `CC(=O)[C@H]1CC[C@H]2[C@@H]3CCC4=CC(=O)CC[C@]4(C)[C@H]3CC[C@]12C`, the half-maximal activity concentration (AC50) is 87.5 µM (active).

On to `CC1(C)C(C=C(Cl)Cl)C1C(=O)OCc1cccc(Oc2ccccc2)c1` (configuration not stated), for which the molecule was classed as inactive.

Regarding `S=C(S)NCCNC(=S)S.[Mn+2].[S-]C([S-])=NCCN=C([S-])[S-].[Zn+2]`, the AC50 was 1.75 µM (active) and 2.98 µM (active) and 2.22 µM (active).
